Pf Dd2 inh = Plasmodium falciparum Dd2 growth inhibition. Potency, µM (doses to about 28.9 µM), for the others: top-dose activity, negative = inhibition, most hits filed as inhibitors. actives 4.3% (n = 120,000). P. falciparum Dd2 growth, SYBR Green, 72 h; active means well fitted inhibition curve with a large enough effect;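 further: plate controls were DMSO vehicle for no effect and reference drug for full effect; nearly all actives have a fitted effect of over 65% in size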
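Readout: SYBR Green fluorescence, 485 nm excitation, 535 nm emission, after ~16 h lysis at 37C. Before that, Dd2-infected red cells (2.5% hematocrit) grew 72 h with compound, 29 uM top final concentration.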
* = called active by the depositor; i = inactive; [ ] = remark or other dose. Shown is part of a subset that was picked to be rich in hits. Potency means the concentration at half of the fitted maximal effect.

SMILES	Pf Dd2 inh
CCCn1c(C)c(CC(=O)N[C@@H](C)C(N)=O)c2c1CC(C)(C)CC2=O	-22%
O=C(NCc1ccc2c(c1)OCO2)c1ccc2c(c1)N(Cc1ccc(F)cc1)C(=O)c1ccccc1S2=O (configuration not stated)	i
CCNc1ncnc2sc3c(c12)CCN(Cc1ccncc1)C3	13µM*
CN(Cc1cc(C(C)(C)C)n[nH]1)C(=O)[C@H]1CCC[C@@H](O)C1	-9%
Cn1cc(C(=O)N2CCC(N(Cc3cccnc3)C3CCOCC3)CC2)cn1	15%
CSc1ccccc1C(=O)N1CCN(C(C)=O)CC(O)C1 (configuration not stated)	-5%
Cc1cccc(OCC(=O)Nc2c(C(=O)Nc3ccc(F)cc3)oc3ccccc23)c1	29%
COC(=O)c1ccc(N2CCN(C(=O)Cn3nnnc3CN(C)C(C)C)CC2)cc1	-4%
CN(C(=O)c1ccc2nc(-c3ccc(F)cc3)cn2c1)C1CCOCC1	-6%
Cc1cccc(N2C(=O)CSC23C(=O)N(CC(=O)NCc2ccccc2Cl)c2ccccc23)c1 (configuration not stated)	10µM*
CNC(=O)CCn1ncc2cc(OC3CCc4cccc(-c5ccccc5)c43)ccc21 (configuration not stated)	2.8µM*
O=[S+]1([O-])NCC2(CCN(CC3CCOCC3)C2)Oc2ncccc21 (configuration not stated)	13%
O=C1CNc2ccc(C(=O)NCc3cc4n(n3)CCCNC4)cc2N1	5%
O=C(CC1=CCCCC1)N1CCC(C2CCNC2)CC1 (configuration not stated)	2%
O=C([C@@H]1C[C@H](F)CN1S(=O)(=O)Cc1ccccc1)N1CCc2ccccc2C1	-21%
Cc1cc(C)cc(N2C(=O)CCSC23C(=O)N(Cc2ccccc2)c2ccccc23)c1 (configuration not stated)	i
CCOC(=O)c1cnc2ccc(C)cc2c1Nc1ccc(N(CC)CC)cc1	4.5µM*
COC[C@@H]1CCCN1Cc1cc2ccc(C)cc2nc1-c1ccc(OC)cc1	14µM*
COc1ccc(-c2cnc([C@@H]3COCCN3)[nH]2)cc1	i
COc1cccc(CN2CCC3(CC2)CC(O)CCO3)c1OC (configuration not stated)	-13%
CCOc1ccc(C(=O)NCCn2cccc2-c2nc(-c3ccccc3)no2)cc1OCC	10µM*
Cc1cc(C)cc(NC(=O)CCCn2c3ccccc3c(=O)c3ccccc32)c1	10µM*
CC1(C)[C@H]2CC[C@@H](CNC(=O)c3ccc(C(F)(F)F)cc3)[C@@H]1C2	10µM*
Cc1ccc(S(=O)(=O)N2CCCC(Cn3c(C)nc4cccnc43)C2)cc1 (configuration not stated)	-6%
COc1ccc(NC(=O)N2CCc3c(C(=O)N(C)C)cccc32)cc1	i
SMILES	Pf Dd2 inh
Cc1c(Cl)cccc1-n1ncc(C(=O)N2CCN(c3ncccn3)CC2)c1C1CCN(C(=O)OC(C)(C)C)CC1	i
Cc1ccc(Nc2c3c(nc4ccccc24)CCC3)cc1F	i
CC(C)c1ccc([S+](=O)([O-])c2nnn3c2nc(N2CCC(F)CC2)c2ccccc23)cc1	-28%
C[C@H]1CN(C(=O)Nc2ccc(F)cc2F)C[C@@H]1c1nc(-c2ccccc2)no1	i
COc1ccc(NC(=O)c2cnc3c(c2)N([S+](=O)([O-])c2cccnc2)CCC3)cc1OC	3%
Cc1ccc(C(=O)N2CCC(c3nn(C)c(=O)[nH]3)CC2)cc1	7%[44.1 µM]
CCN(CCCNC(=O)c1cc2c(=O)n(CC)c3ccccc3c2s1)c1ccccc1	-1%
COc1ccc(Nc2cnc3ccc(-c4ccc(OC)c(OC)c4)nn23)cn1	i
Cc1ccccc1Nc1cnc2ccc(-c3cccc(CO)c3)nn12	2.5µM*
COc1ccc(C(C)NC(=O)COc2ccc(NC(=O)C3CC3)cn2)cc1 (configuration not stated)	i
Cc1cc(C(=O)N2CC[C@H]3CC(=O)N(Cc4ccc5c(c4)OCO5)CC[C@H]3C2)no1	i
Cc1cccc(-c2ccc3c(c2)C(=O)N2CC[C@H](N)[C@H]2C(=O)N3)c1C	-8%[44.1 µM]
N#Cc1ccc(CN2CCCOCCNC(=O)CC2)cc1	-8%
CS(=O)(=O)c1ccc(N2CCN(C(=O)CC3COCCN3)CC2)c(F)c1 (configuration not stated)	-13%
COc1cccc(CN2CCC3(CCC3OC)CC2)c1 (configuration not stated)	-6%
Cc1nc(C2CCCN(C(=O)Cc3ccncc3)C2)cc(N2CCOCC2)n1 (configuration not stated)	0%
O=C(Cn1nc2c(cc1=O)CCCCC2)Nc1ccccc1Cl	-10%
CCOC(=O)C1CCN(C(=O)c2cc3c(n2C)CCN(Cc2ccccc2)C3)CC1	1.6µM*
CCc1noc(-c2cn(C3CCN(C(=O)c4sccc4C)C3)nn2)n1 (configuration not stated)	-25%
CC(C)NC(=O)O[C@@H]1CC[C@]2(C)C(CC[C@@H](O)[C@H]2CC(=O)NCc2ccco2)[C@]1(C)CO (some centres not stated)	-11%
CC(C)c1noc(C2CCCNCCC(=O)NCC2)n1 (configuration not stated)	i
CCOCCCNC(=O)N1[C@@H]2CC[C@H]1CC(NC(=O)c1ccc(F)cc1)C2 (some centres not stated)	-22%
CNC(=O)[C@@H]1CN(C(=O)c2ccc3cc[nH]c3c2)C[C@H]1C1CCN(C)CC1	19%
COc1ccc(-c2cc3ccc(O)c(CN4CCCCC4C)c3oc2=O)cc1OC (configuration not stated)	7.1µM*
CCOC(=O)c1c(NC(=O)COc2ccccc2)sc(C(C)=O)c1C	15%
SMILES	Pf Dd2 inh
COCCNC(=O)c1ccc2nnc(-c3cncc(Cl)c3)n2c1	146%
O=[S+]1([O-])NC2(CCN(Cc3ccsc3)CC2)COc2ccccc21	-16%
Cc1ccc(C)c(NC(=O)Cn2c(N3CCN(c4ccccc4)CC3)nc(C)cc2=O)c1	-42%
Cc1ccc(-c2noc(-c3nc(Cc4ccc(F)cc4)no3)n2)cc1	16%
CC(NC(=O)CN1C(=O)COc2ccc(C(=O)COc3ccc(F)cc3F)cc21)c1ccccc1 (configuration not stated)	i
Cc1ccc(-c2nnc(C3CN(C(=O)Cc4cccc(F)c4)CC34CCOCC4)o2)cc1 (configuration not stated)	i
CCN(CCn1cccn1)C(=O)c1csc2nc(-c3cccc(F)c3)cn12	-7%
CCN(CC)C(=O)N1CCCN(C(=O)C2CC2)C(c2ccccc2)CC(=O)NCC1 (configuration not stated)	-19%
Cc1cc(C)c(CNC(=O)[C@H]2CNC[C@@H](C(=O)N3CCCC3)C2)cn1	1%
CN1c2cc(C(=O)NCc3ccc(F)cc3F)ccc2C(=O)N2CCCC21 (configuration not stated)	i
COc1ccc(C(CNC(=O)COc2ccc(C)c(C)c2)N2CCCCC2)cc1 (configuration not stated)	11µM*
CCOc1ccc(C2c3c(-c4ccccc4O)n[nH]c3C(=O)N2Cc2cccnc2)cc1OC (configuration not stated)	i
COC(=O)c1ccc(-c2nc(-c3ccc(OC)c(OC)c3)no2)cc1	59%
COc1cc(CN2CCOCC2)ccc1OCC(O)CN1CCSCC1 (configuration not stated)	-8%
Cc1cnc(C(=O)N2CCCN(C(=O)C3CC3)C(c3ccccc3)CC(=O)NCC2)cn1 (configuration not stated)	13%
COCCOC1CN(C2CCN(S(=O)(=O)c3ccccc3)CC2)C12CCCCC2 (configuration not stated)	i
CN1C(=O)c2ccccc2CC12CCCN(C(=O)c1ccc(Cl)cc1)C2 (configuration not stated)	-9%

High-throughput results: PubChem BioAssay, National Center for Advancing Translational Sciences (NCATS)
